From PubChem BioAssay (EPA / NIEHS)
Values joined by “and” are separate entries in the source; they are usually repeats but may differ in a detail not shown here. Equal entries are not always repeated. Inconclusive results are not listed. Active and inactive are the calls of the source. The calls were made as follows, unless noted: active = hit-call score of the fitted dose curve at least 0.9, where 1 is the maximum; inactive = score below 0.9.

Columns and labels:
[1] = CCTE_Shafer_MEA_dev_mutual_information_norm: CCTE's Neural Network Formation Assay for Mutual Information Normalization, Shafer Lab (AID 2284091);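 as to AC50: mutual information between electrodes summarised as area under curve across four recording days; potency is for a decrease in mutual information relative to DMSO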
Summary of the method: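 Shared information across electrodes, tracked on days 5, 7, 9 and 12 of network development and collapsed as trapezoidal area under the curve. Rat cortical cultures were treated continuously from plating, with treatment renewed at feeds on DIV 5 and 9; DMSO baseline, negative-direction fit.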

[2] = CCTE_Shafer_MEA_dev_correlation_coefficient_mean: CCTE's Neural Network Formation Assay for Mean Correlation Coefficient, Shafer Lab (AID 2284093);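 as to AC50: well mean pairwise spike train correlation integrated as AUC over recording days 5 to 12; potency fitted for loss of correlation relative to DMSO vehicle wells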
Summary of the method: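 Primary rat cortical neurons on PEI-coated 48-well MEA plates (16 electrodes/well) were exposed from plating day 0 through DIV12, with compound renewed at DIV5 and 9. Pairwise spike correlations were averaged per well; trapezoidal AUC across DIV5, 7, 9, 12.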

[3] = CCTE_Mundy_HCI_Cortical_Synap_Neur_Matur_NeuriteSpotCountPerNeuriteLength: CCTE's Synaptogenesis and Neurite Maturation Assay in rat cortical cells for Neurite Spot Count per Neurite Length, Mundy Lab (AID 2284210)
Summary of the method: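 Synaptophysin spots per unit neurite length, measured by automated imaging of MAP2/synaptophysin/Hoechst-stained neurons. Cultures from rat cortex received chemical at DIV 7 with media change through DIV 12; glial growth arrested by AraC at DIV 5; DMSO baseline.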

[4] = CCTE_Mundy_HCI_Cortical_Synap_Neur_Matur_BPCount: CCTE's Synaptogenesis and Neurite Maturation Assay in rat cortical cells for Branch Point Count, Mundy Lab (AID 2284211)
Summary of the method: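 In this multiplexed morphology assay, cortical cells from rat receive chemicals at DIV 7 and are fixed at DIV 12, then immunostained and imaged; branch points are counted, with DMSO as baseline.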

[5] = CCTE_Mundy_HCI_Cortical_NOG_NeuriteCount: CCTE's Neurite Outgrowth Assay in rat cortical cells for Neurite Count, Mundy Lab (AID 2284212);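 also: cells fixed about two days after chemical exposure began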
Summary of the method: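 Rat cortical primary cells; compound added 2 h post-plating, 1/10 dilution of working solution. Anti-betaIII-tubulin/AF488 ICC; ArrayScan neurite count vs DMSO.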

[6] = CCTE_Mundy_HCI_Cortical_NOG_NeuriteLength: CCTE's Neurite Outgrowth Assay in rat cortical cells for Neurite Length, Mundy Lab (AID 2284213);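 as to AC50: neurites imaged about 48 to 50 h after chemical exposure began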
Summary of the method: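 First, rat primary cortical cells were plated and, 2 h later, given test chemical as a 1/10 dilution. Finally, βIII-tubulin immunostaining enabled automated imaging of neurite length.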

[7] = CCTE_Mundy_HCI_Cortical_Synap_Neur_Matur_NeuriteLength: CCTE's Synaptogenesis and Neurite Maturation Assay in rat cortical cells for Neurite Length, Mundy Lab (AID 2284214)
Summary of the method: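 Read-out: high-content imaging of MAP2-labelled neurites, with synaptophysin and Hoechst co-stain, in rat cortical cultures fixed at DIV 12. Activity fitted in positive direction relative to DMSO baseline.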

[8] = CCTE_Mundy_HCI_Cortical_Synap_Neur_Matur_NeuriteSpotCountPerNeuron: CCTE's Synaptogenesis and Neurite Maturation Assay in rat cortical cells for Neurite Spot Count per Neuron Count, Mundy Lab (AID 2284215)
Summary of the method: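 High-content imaging counts synaptophysin puncta along MAP2-labelled neurites per neuron after chemical exposure of rat cortical cells from DIV 7 to termination at DIV 12 (AraC added DIV 5). Loss of signal relative to DMSO.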

[9] = CCTE_Mundy_HCI_Cortical_Synap_Neur_Matur_SynapseCount: CCTE's Synaptogenesis and Neurite Maturation Assay in rat cortical cells for Synapse Count, Mundy Lab (AID 2284218)
Summary of the method: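 Read-out: synapse number per neuron, automated high-content imaging of fixed cells immunostained for MAP2 and synaptophysin plus Hoechst nuclei. Rat primary cortical cultures, AraC at DIV 5, chemical dosing DIV 7–12. Positive-direction fit relative to DMSO.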

[10] = CCTE_Mundy_HCI_Cortical_Synap_Neur_Matur_NeuriteCount: CCTE's Synaptogenesis and Neurite Maturation Assay in rat cortical cells for Neurite Count, Mundy Lab (AID 2284222);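 as to outcome: exposure from day 7 to day 12 in vitro with readout at day 12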
Summary of the method: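 Rat cortical neurons, 96-well; AraC DIV 5; chemical + media change DIV 7; end DIV 12. Fix PFA/Hoechst, anti-MAP2 + anti-synaptophysin IF. HCI neurite count vs DMSO baseline.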

[11] = CCTE_Mundy_HCI_Cortical_Synap_Neur_Matur_CellBodySpotCount: CCTE's Synaptogenesis and Neurite Maturation Assay in rat cortical cells for Cell Body Spot Count, Mundy Lab (AID 2284223)
Summary of the method: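 High-content imaging counts synaptophysin puncta on neuronal cell bodies per neuron after MAP2/synaptophysin immunostaining. Rat primary cortical cells, glia arrested with AraC at DIV 5, were exposed DIV 7–12; signal decrease measured against DMSO.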

[12] = UKN2_HCS_IMR90_neural_migration: University of Konstanz (UKN) Leist Lab Neural Crest Cell Migration Assay in human induced IMR90 Pluripotent Stem Cells (UKN2) (AID 2284204); details: actives raise or lower the signal
Summary of the method: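 High-content imaging of calcein-AM and Hoechst stained cells quantifies migration into a stopper-defined gap after 24 h compound exposure. Neural crest cells from IMR90 iPSC migrated 24 h in EGF/FGF N2-S medium before dosing; DMSO baseline.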

[13] = UKN4_HCS_LUHMES_neurite_outgrowth: University of Konstanz (UKN) Leist Lab Neurite Outgrowth Assay in human LUHMES cells (UKN4) (AID 2284206); details: actives raise or lower the signal
Summary of the method: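 Read-out: calcein-AM neurite area by high-content fluorescence imaging, with Hoechst H-33342 viability counterstain, after 24 h chemical exposure of day-2 differentiated LUHMES cells. Activity fitted bidirectionally against DMSO baseline.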

[14] = IUF_NPC1b_proliferation_BrdU_72hr: Leibniz Research Institute for Environmental Medicine (IUF) 72-hour Neural Progenitor Cell Bromodeoxyuridine (BrdU) Proliferation Assay (NPC1b) (AID 2284207)
Summary of the method: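 Human fetal cortex-derived (GW 16-19) neural progenitor spheres, 0.25-0.35 mm, one per well in EGF/FGF proliferation medium, exposed to compound for 72 h at 37C, pH 7.2-7.6. BrdU incorporation over the final 16 h read by luminescence ELISA, relative to DMSO.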

[15] = IUF_NPC1a_proliferation_area_72hr: Leibniz Research Institute for Environmental Medicine (IUF) 72-hour Neural Progenitor Cell Proliferation Area Assay (NPC1a) (AID 2284208)
Summary of the method: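 Proliferation read as increase in sphere area by phase-contrast imaging over 72 h continuous compound exposure (no renewal) of hNPC spheres grown with EGF/FGF at 37C, 5% CO2. Growth-factor withdrawal served as positive control; DMSO as baseline.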

[16] = IUF_NPC1_viability_72hr: Viability Assessment at 72 hours in the Leibniz Research Institute for Environmental Medicine (IUF) Neural Progenitor Cell Proliferation Assay (NPC1) (AID 2284209)
Summary of the method: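 Alamar blue fluorescence (RFU) after 72 h exposure, normalized to DMSO baseline. hNPC spheres from GW 16-19 fetal cortex, single sphere per well in growth-factor medium; no compound renewal.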

[17] = TAMU_PeakParms_SingleDonor1434_Chronotropy: Texas A&M University (TAMU) 1.5-hr Human Induced Pluripotent Stem Cell (iPSC)-derived Cardiomyocytes Calcium (Ca+2) Flux Assay for Cardiotoxicity: Chronotropy (changes in peak frequency) (AID 2284217); details: actives raise or lower the signal
Summary of the method: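 Beat rate, as mean Ca2+-flux peak frequency, was read from donor 1434 iPSC cardiomyocytes 90 min after exposure to 0.2–100 uM test chemical (0.5% DMSO). Wells that stopped beating were excluded; EC05 from bidirectional DMSO-referenced fitting.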

[18] = CCTE_Mundy_HCI_hN2_NOG_NeuriteCount: CCTE's Neurite Outgrowth Assay in human hN2 cells for Neurite Count, Mundy Lab (AID 2284219; active = hit-call score of the fitted dose curve at least 0.9, where 1 is the maximum)
Summary of the method: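 In this morphology assay, hNP1-derived neurons received test chemical 2 h post-plating and were fixed two days later in warm paraformaldehyde/sucrose containing Hoechst 33342. Neurites, labelled by rabbit anti-βIII-tubulin (1:800) and Alexa Fluor-488 (1:500), were counted automatically.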

[19] = CCTE_Mundy_HCI_hN2_NOG_NeuriteLength: CCTE's Neurite Outgrowth Assay in human hN2 cells for Neurite Length, Mundy Lab (AID 2284220; active = hit-call score of the fitted dose curve at least 0.9, where 1 is the maximum)
Summary of the method: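 Plate hNP1-derived neurons, then add chemical 2 h later as a 1/10 dilution. Stain with anti-βIII-tubulin then Alexa Fluor-488 secondary, and image automatically to measure neurite length.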

[20] = CCTE_Mundy_HCI_hN2_NOG_NeuronCount: CCTE's Neurite Outgrowth Assay in human hN2 cells for Neuron Count, Mundy Lab (AID 2284221; active = hit-call score of the fitted dose curve at least 0.9, where 1 is the maximum)
Summary of the method: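 Read-out is the number of betaIII-tubulin-positive neurons imaged by automated high-content analysis, with DMSO as negative control.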

For [Cl-].[Cl-].[Hg+2], the outcome [1] was “inactive” and the AC50 [2] was 0.66 µM (active).

For CN(C)[C@@H]1C(=O)C(C(N)=O)=C(O)[C@@]2(O)C(=O)C3=C(O)c4c(O)cccc4[C@@](C)(O)[C@H]3C[C@@H]12, the outcome [1] was “inactive”, the outcome [2] was “inactive” and the outcome [3] was “inactive”. For the same compound, the AC50 [4] was 474 nM (active), the outcome [5] was “inactive” and the outcome [6] was “inactive”. For the same compound, the outcome [7] was “inactive”, the outcome [8] was “inactive” and the outcome [9] was “inactive”. The outcome [10] was “inactive” and the outcome [11] was “inactive”.

For CCC[CH2][Sn]([Cl])([CH2]CCC)[CH2]CCC, the AC50 [1] was 23.1 nM (active), the AC50 [2] was 0.0772 µM (active) and the AC50 [12] was 195 nM (active). The AC50 [13] was 119 nM (active), the AC50 [14] was 112 nM (active) and the AC50 [15] was 673 nM (active). The AC50 [16] was 535 nM (active), the AC50 [3] was 37.5 nM (active) and the AC50 [4] was 48.1 nM (active). The AC50 [5] was 112 nM (active), the AC50 [6] was 88.2 nM (active) and the AC50 [7] was 46.8 nM (active). For the same compound, the AC50 [8] was 37 nM (active), the AC50 [9] was 56.9 nM (active) and the outcome [10] was “inactive”. For the same compound, the AC50 [11] was 102 nM (active).

In the case of CC(C)(O)c1cnn2c(-c3ccc(F)c(-c4c(F)cccc4C#N)c3)cnc2n1, the AC50 [1] is reported as 191 nM (active) and the outcome [2] is reported as “inactive”.

With ClC1=C(Cl)[C@]2(Cl)[C@H]3[C@H]([C@@H]4C=C[C@H]3C4)[C@@]1(Cl)C2(Cl)Cl the AC50 [1] was 909 nM (active), the AC50 [2] was 1.99 µM (active) and the outcome [17] was “inactive”.

For CC(C)COC(=O)c1ccccc1C(=O)OCC(C)C, the AC50 [1] was 22200 nM (active), the AC50 [2] was 13.9 µM (active) and the outcome [12] was “inactive”. For the same compound, the outcome [14] was “inactive”, the outcome [15] was “inactive” and the outcome [16] was “inactive”. The AC50 [3] was 87900 nM (active), the AC50 [4] was 76700 nM (active) and the outcome [5] was “inactive”. The outcome [6] was “inactive”, the AC50 [7] was 80200 nM (active) and the AC50 [8] was 77800 nM (active). The AC50 [9] was 79600 nM (active), the AC50 [10] was 88700 nM (active) and the AC50 [11] was 83800 nM (active).

With COC(=O)Nc1nc2ccccc2[nH]1 the AC50 [1] was 5190 nM (active), the AC50 [2] was 5.11 µM (active) and the outcome [12] was “inactive”. For the same compound, the AC50 [14] was 18400 nM (active), the outcome [15] was “inactive” and the outcome [16] was “inactive”. The outcome [3] was “inactive”, the AC50 [4] was 4140 nM (active) and the outcome [5] was “inactive”. The AC50 [6] was 12500 nM (active), the AC50 [7] was 4050 nM (active) and the outcome [8] was “inactive”. The outcome [9] was “inactive”, the outcome [10] was “inactive” and the outcome [11] was “inactive”.

In the case of [O-][Cl+]O, the outcome [1] is reported as “inactive”, the outcome [2] is reported as “inactive” and the AC50 [14] is reported as 2180 nM (active). For the same compound, the outcome [15] was “inactive”, the outcome [16] was “inactive” and the outcome [3] was “inactive”. The outcome [4] was “inactive”, the outcome [5] was “inactive” and the outcome [6] was “inactive”. The outcome [7] was “inactive”, the outcome [8] was “inactive” and the outcome [9] was “inactive”. The outcome [10] was “inactive” and the outcome [11] was “inactive”.

For OCCOCCO, the outcome [1] was “inactive”, the outcome [2] was “inactive” and the outcome [14] was “inactive”. For the same compound, the outcome [15] was “inactive”, the outcome [16] was “inactive” and the outcome [3] was “inactive”. For the same compound, the outcome [4] was “inactive”, the outcome [5] was “inactive” and the outcome [6] was “inactive”. The outcome [7] was “inactive”, the outcome [8] was “inactive” and the outcome [9] was “inactive”. The outcome [18] was “inactive”, the outcome [19] was “inactive” and the outcome [20] was “inactive”. For the same compound, the outcome [10] was “inactive” and the outcome [11] was “inactive”.

For Clc1ccc(C(c2ccc(Cl)cc2)C(Cl)(Cl)Cl)cc1, the AC50 [1] was 971 nM (active) and 2.52 µM (active), the AC50 [2] was 3 µM (active) and 4.07 µM (active) and the outcome [17] was “inactive”.
